SMILES strings stand for the structures. Records with an inconclusive call do not appear. Unmarked numbers belong to inactive results. Active and inactive are the calls of the source. Calls come from the whole dose curve; as a rule, active = well fitted inhibition curve with a large enough effect; inconclusive = small, poorly fitted or top-dose-only effect; inactive = flat fitted curve, though single readings scatter.

D(3) dopamine receptor (Homo sapiens), sequence (P35462 whole entry, looked up): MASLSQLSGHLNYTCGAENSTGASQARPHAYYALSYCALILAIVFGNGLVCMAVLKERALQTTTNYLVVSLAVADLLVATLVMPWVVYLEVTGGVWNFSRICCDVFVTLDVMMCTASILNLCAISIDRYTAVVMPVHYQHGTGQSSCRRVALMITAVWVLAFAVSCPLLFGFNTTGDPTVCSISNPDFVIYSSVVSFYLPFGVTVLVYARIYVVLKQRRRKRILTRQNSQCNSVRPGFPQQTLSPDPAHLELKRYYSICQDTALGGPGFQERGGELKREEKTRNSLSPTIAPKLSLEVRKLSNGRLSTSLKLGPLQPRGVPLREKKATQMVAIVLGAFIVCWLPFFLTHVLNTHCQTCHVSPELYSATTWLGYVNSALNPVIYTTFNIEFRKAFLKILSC

In this assay the target is D(3) dopamine receptor (Homo sapiens) (UniProt P35462). The assay can be described thus: HTS Assay for Allosteric Antagonists of the Human D2 Dopamine Receptor: SAR in D3 Beta Arrestin Assay. The settings on record: DiscoveRx PathHunter D3 beta-arrestin, luminescence, 90 min; series mostly up to 57.1 µM; activity, negative = inhibition: at the top concentration. The source says:
There is great interest in identifying small molecule ligands for G-protein coupled receptors (GPCRs) as nearly 50% of all FDA-approved drugs target these important receptor proteins. […] Amongst the dopamine receptors (DARs), the D2 is arguably one of the most validated drug targets in neurology and psychiatry. For instance, all receptor-based antiparkinsonian drugs primarily work via stimulating the D2 DAR, whereas all FDA-approved antipsychotic agents are antagonists of this receptor. The D2 DAR is also therapeutically targeted in other disorders such as restless legs syndrome, tardive dyskinesia, Tourette's syndrome, and hyperprolactinemia. […] This is an selectivity assay to test the lead compounds against the D3 receptor, using a beta arrestin assay. NIH Molecular Libraries Probe Production Network [MLPCN] NIH Chemical Genomics Center [NCGC] Grant: NS0676421 PI Name: David Sibley, National Institutes of Neurological Disorders and Stroke
DiscoveRx D3 cells were thawed from frozen stock and seeded at 2,100 cells/ 3 uL/well media (DiscoveRx Plating Reagent 2) with MultiDrop Combi dispenser (Thermo Scientific, Logan, UT) onto white tissue culture treated 1536-well Aurora plates (Brooks Automation, Chelmsford, MA) and allowed to attach overnight at 37 deg C, 5% CO2. Next, 23 nL/well of compound solutions in DMSO were added with a pintool transfer (Kalypsis, San Diego, CA). As the positive control, 1 uL/well dopamine (EC100, 57 uM final concentration) diluted in buffer (HBSS + 10 mM HEPES + SMB + 0.1% Tween-20) was dispensed to 1 column of each plate. The rest of the plate was dispensed with buffer only, 1 uL/well as well. The cells were stimulated by compounds or dopamine control for 90 minutes at 37 deg C, 5% CO2, after which 1.5 ul/well of DiscoveRx detection reagent was added with BioRAPTR FRD dispenser. The detection reagent was prepared by mixing of Galacton Star Substrate, Emerald II solution and PathHunter buffer (supplied by the assay kit) together at 1:5:19 proportion accordingly just prior to dispensing. The plates were incubated at ambient temperature for 1 hour and then the luminescent signal was read on ViewLux plate reader (PerkinElmer, Waltham, MA).
With `CN1C(=O)c2ccccc2[S@](=O)c2ccc(C(=O)NCc3ccc(Br)cc3)cc21`, the Potency was 4.58 µM (active).

For the compound `CCN1C(=O)c2ccccc2[S@](=O)c2ccc(C(=O)NCc3ccc(OC)cc3)cc21`, the Potency is 2.89 µM (active).

Take `CN1C(=O)c2ccccc2[S@](=O)c2ccc(C(=O)NCCN3CCCC3)cc21`: the Potency was 4.58 µM (active).

Consider `CN1C(=O)c2ccccc2[S@](=O)c2ccc(C(=O)NCc3cccnc3)cc21`, for which the Potency was 14.5 µM (active).

For `CCN1C(=O)c2ccccc2[S@](=O)c2ccc(C(=O)N[C@H](C)c3ccc(Br)cc3)cc21`, the Potency was 9.13 µM (active).

Consider `CN1C(=O)c2ccccc2[S@](=O)c2ccc(C(=O)NCCc3cccs3)cc21`, for which the Potency was 12.9 µM (active).

As to `CCN1C(=O)c2ccccc2[S@](=O)c2ccc(C(=O)NCc3ccc(C#N)cc3)cc21`, the Potency was 1.62 µM (active).

In the case of `CN1C(=O)c2ccccc2[S@](=O)c2ccc(C(=O)NCc3ccc(Cl)cc3)cc21`, the Potency is 10.2 µM (active).

On to `CCN1C(=O)c2ccccc2S(=O)c2ccc(C(=O)NCc3ccc(OC)cc3)cc21` (stereo not drawn), for which the Potency was 5.76 µM (active).

As to `CCN1C(=O)c2ccccc2[S@](=O)c2ccc(C(=O)NCc3ccc(F)cc3)cc21`, the Potency is 3.24 µM (active).

`CN1C(=O)c2ccccc2S(=O)c2ccc(C(=O)NCCc3cccs3)cc21` (stereo not drawn): the Potency is 20.4 µM (active).

In the case of `OC1(c2ccc(Cl)cc2)CCN(Cc2c[nH]c3ccccc23)CC1`, the Potency is 0.0646 µM (active).

With `CN1C(=O)c2ccccc2[S@@](=O)c2ccc(C(=O)NCCc3cccs3)cc21`, the “activity, negative = inhibition” value is -21.4%.

These data come from PubChem BioAssay AID624500 (National Center for Advancing Translational Sciences (NCATS), 2012).
